Reference: ChEMBL document CHEMBL5308504, “Tm Shift (DSF) assay results for EUbOPEN Chemogenomics Library” (2023)

Legend:
Settings in all cases: Compound concentration 20.0 uM, Protein concentration 2.0 uM, Result type QC Liability
[1] = target: Tyrosine-protein kinase ABL1 (Homo sapiens) (UniProt P00519)
[2] = target: Cyclin-dependent kinase 2 (Homo sapiens) (UniProt P24941)
[3] = target: Casein kinase I isoform delta (Homo sapiens) (UniProt P48730)
[4] = target: Glycogen synthase kinase-3 beta (Homo sapiens) (UniProt P49841)
[5] = target: Mitogen-activated protein kinase 1 (Homo sapiens) (UniProt P28482)
[6] = target: T1, Aurora kinase A (Homo sapiens) (UniProt O14965)
T1 sequence (whole entry): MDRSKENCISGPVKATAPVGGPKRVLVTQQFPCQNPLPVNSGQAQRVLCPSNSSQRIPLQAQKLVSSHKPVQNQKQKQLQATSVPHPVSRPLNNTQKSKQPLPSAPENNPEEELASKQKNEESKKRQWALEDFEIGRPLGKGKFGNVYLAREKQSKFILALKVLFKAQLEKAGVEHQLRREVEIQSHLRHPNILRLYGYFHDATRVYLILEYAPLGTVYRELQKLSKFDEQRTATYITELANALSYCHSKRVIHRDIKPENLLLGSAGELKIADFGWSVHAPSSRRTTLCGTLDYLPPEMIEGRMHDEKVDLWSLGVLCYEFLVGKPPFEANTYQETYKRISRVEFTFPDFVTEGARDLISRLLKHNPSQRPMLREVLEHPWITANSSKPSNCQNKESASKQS

Tyrosine-protein kinase ABL1 (Homo sapiens), sequence (P00519 whole entry): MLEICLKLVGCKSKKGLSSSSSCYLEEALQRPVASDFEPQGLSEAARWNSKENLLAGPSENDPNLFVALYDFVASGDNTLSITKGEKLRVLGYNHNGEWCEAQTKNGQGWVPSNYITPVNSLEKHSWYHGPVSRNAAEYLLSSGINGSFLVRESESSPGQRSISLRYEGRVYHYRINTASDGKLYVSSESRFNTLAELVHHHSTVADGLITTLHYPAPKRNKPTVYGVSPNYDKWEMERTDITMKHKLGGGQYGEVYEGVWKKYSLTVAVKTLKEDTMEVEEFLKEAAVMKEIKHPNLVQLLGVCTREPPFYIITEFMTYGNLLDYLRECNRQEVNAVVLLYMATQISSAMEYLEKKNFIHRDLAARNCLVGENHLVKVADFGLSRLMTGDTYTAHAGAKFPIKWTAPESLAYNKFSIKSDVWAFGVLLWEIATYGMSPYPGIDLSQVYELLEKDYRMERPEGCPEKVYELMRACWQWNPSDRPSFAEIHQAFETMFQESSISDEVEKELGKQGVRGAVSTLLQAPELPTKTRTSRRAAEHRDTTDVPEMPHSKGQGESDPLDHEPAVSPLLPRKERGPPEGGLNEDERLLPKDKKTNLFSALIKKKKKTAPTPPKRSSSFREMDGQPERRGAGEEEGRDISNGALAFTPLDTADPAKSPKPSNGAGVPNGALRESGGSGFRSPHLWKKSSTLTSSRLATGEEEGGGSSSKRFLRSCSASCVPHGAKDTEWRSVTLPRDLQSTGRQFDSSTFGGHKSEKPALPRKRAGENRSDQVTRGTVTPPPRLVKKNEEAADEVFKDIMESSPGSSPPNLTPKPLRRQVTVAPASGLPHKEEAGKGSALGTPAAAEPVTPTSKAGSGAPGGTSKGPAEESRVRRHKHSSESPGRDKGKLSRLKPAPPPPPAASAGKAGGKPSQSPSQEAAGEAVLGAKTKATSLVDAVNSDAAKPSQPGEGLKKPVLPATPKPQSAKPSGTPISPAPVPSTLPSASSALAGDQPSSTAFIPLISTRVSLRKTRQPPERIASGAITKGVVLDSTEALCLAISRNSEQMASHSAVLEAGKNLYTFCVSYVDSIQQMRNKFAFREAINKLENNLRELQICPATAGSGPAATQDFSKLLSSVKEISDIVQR
Glycogen synthase kinase-3 beta (Homo sapiens), sequence (P49841 whole entry, looked up): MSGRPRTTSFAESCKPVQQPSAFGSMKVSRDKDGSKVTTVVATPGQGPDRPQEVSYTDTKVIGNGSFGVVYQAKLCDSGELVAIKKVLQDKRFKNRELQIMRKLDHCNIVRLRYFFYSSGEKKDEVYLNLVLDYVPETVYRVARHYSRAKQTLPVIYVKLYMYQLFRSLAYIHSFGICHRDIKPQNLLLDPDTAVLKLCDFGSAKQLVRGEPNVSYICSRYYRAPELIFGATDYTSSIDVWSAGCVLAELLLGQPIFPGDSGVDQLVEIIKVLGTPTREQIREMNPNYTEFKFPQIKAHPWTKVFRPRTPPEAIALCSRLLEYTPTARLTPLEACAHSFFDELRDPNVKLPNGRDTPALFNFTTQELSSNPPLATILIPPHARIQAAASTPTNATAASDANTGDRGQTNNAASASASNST
Mitogen-activated protein kinase 1 (Homo sapiens), sequence (P28482 whole entry): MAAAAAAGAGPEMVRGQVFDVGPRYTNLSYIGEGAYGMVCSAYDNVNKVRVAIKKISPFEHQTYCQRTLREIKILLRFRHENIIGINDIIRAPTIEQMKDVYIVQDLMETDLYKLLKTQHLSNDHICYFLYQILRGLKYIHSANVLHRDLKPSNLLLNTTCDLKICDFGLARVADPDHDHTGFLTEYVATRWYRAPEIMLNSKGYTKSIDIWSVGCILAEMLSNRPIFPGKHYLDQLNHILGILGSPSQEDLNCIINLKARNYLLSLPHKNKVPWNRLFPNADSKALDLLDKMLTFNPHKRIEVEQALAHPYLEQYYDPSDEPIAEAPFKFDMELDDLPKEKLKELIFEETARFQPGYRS
Casein kinase I isoform delta (Homo sapiens), sequence (P48730 whole entry, looked up, canonical isoform): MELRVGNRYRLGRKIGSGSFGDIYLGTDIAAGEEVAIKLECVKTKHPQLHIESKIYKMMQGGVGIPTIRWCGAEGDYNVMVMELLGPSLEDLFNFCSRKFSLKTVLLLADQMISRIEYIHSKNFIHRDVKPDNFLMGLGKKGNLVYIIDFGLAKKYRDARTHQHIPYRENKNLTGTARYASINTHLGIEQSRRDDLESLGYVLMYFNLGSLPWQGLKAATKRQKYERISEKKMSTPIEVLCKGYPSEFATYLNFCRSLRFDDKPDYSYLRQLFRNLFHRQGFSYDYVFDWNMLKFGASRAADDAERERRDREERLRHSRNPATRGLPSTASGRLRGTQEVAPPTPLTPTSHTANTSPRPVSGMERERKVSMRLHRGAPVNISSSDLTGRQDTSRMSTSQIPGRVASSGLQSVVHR

Row | Structure (SMILES) | ΔTm [1] | ΔTm [2] | ΔTm [3] | ΔTm [4] | ΔTm [5] | ΔTm [6]
1 | Cc1cccc(CC(=O)N2CCc3c2ccc(-c2cn(C)c4ncnc(N)c24)c3F)n1 | 2.48 °C | 0.14 °C | 0.49 °C | -0.92 °C | 0.15 °C | 0.37 °C
2 | CCc1ncnc(N2CCN(C(C)=O)CC2)c1C#Cc1ccc(N)nc1 | 0.27 °C | 0.16 °C | 1.03 °C | -0.12 °C | 0.42 °C | -0.14 °C
3 | COc1cc(C(N)=O)ccc1Nc1ncc2c(n1)N(CCC(C)C)[C@H](C)C(=O)N2C | 1.42 °C | -0.37 °C | 0.51 °C | 0.01 °C | -6.61 °C | -0.69 °C
4 | CCS(=O)(=O)Nc1cccc(Oc2cncc(Nc3ccc(I)cc3F)c2C(N)=O)c1 | 0.95 °C | 0.72 °C | -0.53 °C | -0.71 °C | -2.21 °C | 1.45 °C
5 | CN1Cc2nccc(-c3cn(C)nc3-c3ccc(F)cc3)c2C1=O | 1.06 °C | 0.02 °C | 8 °C | -0.07 °C | 0.37 °C | -0.11 °C
6 | CP(C)(=O)c1ccc(CNC(=O)C2CCN(S(=O)(=O)c3cc(Cl)cc(Cl)c3)CC2)cc1 | 0.74 °C | 0.5 °C | 0.35 °C | -0.16 °C | 0.45 °C | -0.19 °C
7 | Oc1c(CN2CCCC2)cc(COCc2ccccc2)c2cccnc12 | 0.07 °C | 0.07 °C | 1.22 °C | -0.76 °C | 0.33 °C | -1.78 °C
8 | COc1cccc(-c2c(C)c(Cc3c(F)cccc3C(F)(F)F)c3n(c2=O)[C@@H]([C@@H](N)c2ccccc2)CS3)c1F | -0.84 °C | -0.89 °C | -2.7 °C | -0.72 °C | -2.02 °C | -0.62 °C
9 | O=C(NC[C@@H]1[C@H]2CN(C(=O)OCc3cc(C(F)(F)F)cc(C(F)(F)F)c3)C[C@@H]12)c1ccc2[nH]nnc2c1 | -2.53 °C | -9.8 °C | 0.69 °C | -10.5 °C | -10.3 °C | 0.61 °C
10 | CCCCC[C@H](O)/C=C/[C@H]1[C@H](O)CC(=O)[C@@H]1CCCCCCC(=O)O | 0.19 °C | 0.43 °C | 0.1 °C | -0.48 °C | 0.29 °C | -0.09 °C
11 | COc1ccc(S(=O)(=O)N2CCOCC2)cc1Nc1ccc2c(n1)N(C1CCN(C)CC1)[C@H](C)C(=O)N2C | -0.01 °C | 0.43 °C | 0.44 °C | 0.08 °C | 0.18 °C | 0 °C
12 | O=C(NCCN1CCOCC1)c1ccc2nn(CCOc3ccc(Cl)cc3)cc2c1 | 0.88 °C | 0.59 °C | 0.35 °C | -0.24 °C | 0.56 °C | 0.05 °C
13 | Cc1cc(S(=O)(=O)N2CC(C)(C)c3cc(-c4ccc(C(F)(F)F)cc4)ccc32)ccc1OCC(=O)O | 0 °C | -2.88 °C | -0.16 °C | -5.32 °C | -9.76 °C | -1.56 °C
14 | C[C@@H](Oc1cc(-n2cnc3ccc(OC4CCN(C)CC4)cc32)sc1C(N)=O)c1ccccc1Cl | 1.32 °C | -0.97 °C | 0.23 °C | 1.25 °C | 0.3 °C | 0.44 °C
15 | O=C(O)CCCN1CCC[C@H]1COc1ccc(Oc2ccc(Cl)cc2)cc1 | 0.14 °C | 0.25 °C | -0.11 °C | -0.15 °C | -0.08 °C | -0.43 °C
16 | CC(C)(C)c1cnc(CSc2cnc(NC(=O)C3CCN(CC(=O)NCCOCCOCCOCCNc4cccc5c4C(=O)N(C4CCC(=O)NC4=O)C5=O)CC3)s2)o1 (centres undefined) | -2.84 °C | 9.12 °C | 0 °C | 10.8 °C | 0.99 °C | 7.5 °C
17 | C/C=C1\C(=O)CC2C3CCC4=CC(=O)CC[C@]4(C)C3CC[C@]12C (some centres undefined) | 0.07 °C | -0.3 °C | 0.63 °C | -1.05 °C | 0.47 °C | -1.78 °C
18 | CCO[C@@H](Cc1ccc(OCCc2ccc(OS(C)(=O)=O)cc2)cc1)C(=O)O | 0.03 °C | 0.41 °C | -0.31 °C | -0.58 °C | 0.21 °C | 0.09 °C
19 | COCc1c(-c2cc3cc(C)cc(OC)c3s2)c2c(N)ncnn2c1CN[C@@H]1CCNC1=O | 2.45 °C | 0.59 °C | 0.29 °C | -0.7 °C | 0.28 °C | 3.49 °C
